# Experimental data: ChEMBL document CHEMBL4888484, “Replenishing the malaria drug discovery pipeline: Screening and hit evaluation of the MMV Hit Generation Library 1 (HGL1) against asexual blood stage Plasmodium falciparum ,using a nano luciferase reporter read-out” (2022)
# “And” between values parts separate entries of the source, which are not always exact repeats. Equal entries are not always repeated. Screen size: about 4,800 compounds; about 410 (8.5%) showed an effect of 50% or more. The full list was thinned out, with strong results kept by preference.
# System: Plasmodium falciparum
# Test: Confirmatory screen in NF54 pLDH assay, in single point, at 2uM, 72h
# Type: functional, Erythrocyte
# Conditions: timepoint 72 hour
SMILES,% Inhibition [%],% Inhibition (2 µM)
O=C(Nc1ccccc1Cl)Nc1cccc2c(-c3ccccc3)c(C(=O)N3CCOCC3)[nH]c12,12,–
CCOc1cc(Cl)ccc1C(=O)NC1CCN(C[C@H]2CCOC2)CC1,5,–
COc1ccc(C(=O)N(C(=O)c2ccc(OC)cc2)c2c3c(nc4ccccc24)CCCC3)cc1,61,–
Cc1cc([C@H](Nc2ccccn2)c2ccccc2)c(NC(=O)c2ccccc2)s1,3,–
Cc1onc(N)c1S(=O)(=O)Nc1ccncc1,-2,–
CCCCCNC(=O)NCc1ncoc1C,4,–
CCn1cc([C@H](CC(=O)N2CCN(Cc3ccc4c(c3)OCO4)CC2)c2cccc(OC)c2)c2ccccc21,2,–
O=C(C[C@H](NCCO)C(=O)O)c1ccc2c(c1)CCCC2,2,–
Cc1nnc(Cn2nnc(C(=O)NCC3(CC(C)C)CCC3)c2C)o1,-24,–
CCNC(=O)NCCOC(=O)Cc1cc(Cl)cc2c1OCC2,-1,–
CC(C)(C)c1cc2c(NCC3=CCOCC3)nccn2n1,9,–
Cn1c(C(C)(C)C)nc2cc(NC3CCC4(CC3)OCCO4)ccc21,-16,–
O=C1C2ON(c3ccccc3)C(c3ccncc3)C2C(=O)N1c1ccc2ccccc2c1 (stereo not drawn),8,–
CN(C)c1nc(N)cc(-c2cccc3cccnc23)n1,55,–
CC(C)n1ccc(CN2CCC[C@H](c3cc(C(F)(F)F)[nH]n3)C2)n1,1,–
Cc1ccc(Oc2cc(C#N)c(C#N)cc2N2CCOCC2)cc1C,-9,–
CCc1sc(N(C(=O)Cc2ccccc2)c2ccc(C)cc2C)nc1-c1ccc(Cl)cc1,12,–
O=C(Nc1cccc2cccnc12)c1ccccn1,87,–
CC1C(Cc2ccccc2)CCN1C(=O)c1cnc(C(F)(F)F)nc1 (stereo not drawn),14,–
COc1ccc(-c2noc(Cn3c(=O)c4ccccc4n(CC(=O)NCCc4ccc(OC)c(OC)c4)c3=O)n2)cc1,6,–
COc1ccccc1NC(=O)CC1CS(=O)(=O)CC1CC(=O)Nc1ccccc1OC (stereo not drawn),13,–
CCN1C(=O)Cc2cc(NC(=O)c3ccc(Br)o3)ccc21,12,–
O=C(NC1CCCC1)c1cnn2c3c(cnc12)CCCCCC3,11,–
CC(C)c1nc(O)cc(CN2CCCCC2)n1,4,–
O=C(NC[C@H]1CCCO1)c1cc(C(=O)C2CC2)c[nH]1,-8,–
CCc1cccc(NC(=O)N2CCC3(CC2)C(=O)N(CC(=O)Nc2ccc(F)cc2)CN3c2ccccc2)c1,30,–

SMILES,% Inhibition [%],% Inhibition (2 µM)
Cc1ccc(C(=O)Nc2ccc(N3CCN(CCC#N)CC3)cc2C(=O)O)cc1,-6,–
COc1cccc(CNCCN2CCOCC2)c1OCc1ccc(Cl)cc1Cl,11,–
Cc1ccccc1-c1cc2c(N3CCN(C4CCCCC4)CC3)nccn2n1,4,–
CC(C)(C)OC(=O)NC1CCN(c2ncc(C(=O)NCc3ccc(F)c(Cl)c3)c(N)n2)CC1,-10,–
Cc1cc(C)cc([C@@H](O)CNC(=O)NCC(C)(C)c2ccncc2)c1,3,–
Cc1nn(-c2nc3ccccc3[nH]2)c(O)c1Cc1ccccc1,17,–
COc1ccc2cc3n(c2c1)C[C@@](C)(C(=O)NC1CCCC1)N(Cc1ccc(F)cc1)C3=O,13,–
CC[C@](C)(NCC#Cc1ccc(C(F)(F)F)cc1)C(N)=O,5,–
Cc1cc(C(=O)Nc2ccc3ccccc3c2)co1,-3,–
Cc1cc(NC(=O)c2ccc(COc3ccc4ccccc4c3)o2)nn1C,13,–
CCC(CC)C(=O)c1c[nH]c(C(N)=O)c1,-17,–
CN(Cc1ccccc1)C(=O)C[C@H]1CCN(C(=O)NC2CCCC2)C1,2,–
FC(F)(F)C1CCCC(NCc2c[nH]nc2-c2cccnc2)C1 (stereo not drawn),3,–
O=C(Cn1cnc2ccc(Cl)cc2c1=O)NCc1ccc2c(c1)OCO2,-5,–
O=C(NC1CCCCCC1)c1cn(CC2(O)CCN(Cc3ccccc3)CC2)nn1,15,–
Cc1oc(-c2ccc(C(=O)Nc3cccc(Cl)c3C)cc2)nc1COc1ccccc1,9,–
COc1cccc(NC(=O)Cn2c(C)ccc(NS(=O)(=O)c3ccc(C)cc3)c2=O)c1,59,–
COc1ccc(CN2CCC(C(=O)NCCCN3CCOCC3)CC2)c(OC)c1,9,–
O=C(Cc1cccc2ccccc12)NC(C1CC1)C1CC1,-12,–
Cc1cccc(CN2CCC[C@H](C(=O)c3ccc4c5c(cccc35)CC4)C2)n1,67,–
CCC(=O)N1CCc2sc(S(=O)(=O)N3CCN(c4cc(C)ccc4C)CC3)cc2C1,38,–
CCc1ccc(C(=O)N2CC[C@H](CC(=O)NCc3ccccc3)C2)cc1,10,–
O=C(Nc1nc2cccc(Cl)c2o1)c1cccc(F)c1,92,–
COc1ccc(-c2cc3ncc(C(=O)c4cc(Cl)ccc4O)cn3n2)cc1,78,–
Brc1cc(Br)c2nc(-c3ccc(C4CCCCC4)cc3)ccc2c1,12,–
O=S(=O)(Nc1cccc2cccnc12)c1cccs1,64,–

SMILES,% Inhibition [%],% Inhibition (2 µM)
CC(C)CN1C(=O)CC[C@@H](C(=O)NCCCN2CCOCC2)[C@@H]1c1cccnc1,-17,–
COc1ccc2c(c1)CN(C(=O)C1CC3CCC1C3)CC2 (stereo not drawn),11,–
NC1CC(NCCc2cccc3cccnc23)c2ccccc21 (stereo not drawn),36,–
COc1ccc(-c2cc(C(F)(F)F)nc(-n3nc(-c4cccc(OC)c4)c(Cl)c3-c3cccc(OC)c3)n2)cc1,92,–
c1ccc2cc(-c3ccc4ccccc4n3)ccc2c1,16,–
Cc1ccc(O)c(CNc2ccc3c(c2)OCC3(C)C)n1,-19,–
CCOc1ccc(-[n+]2cc(-c3ccccc3)n3c2CCC3)cc1,70,–
CN(Cc1ccn(C)n1)C(=O)c1cc(S(=O)(=O)N(C)C)c(Cl)cc1Cl,8,–
CCN1C(=O)CN(C(=O)c2cccc(C)c2)CC12CCOCC2,9,–
Oc1ccccc1-c1cnc(C(F)(F)F)s1,90,–
Cc1nn2c(-c3ccc(-c4ccccc4)cc3)ccnc2c1Br,9,–
Cc1ccc(Cl)cc1N1CCN(C(=O)c2ccc3noc(-c4ccc(F)cc4)c3c2)CC1,-13,–
COc1ccc2ncc(=O)n(CCOc3ccccc3)c2c1,9,–
O=C(N[C@H]1CCOC1=O)OCc1ccccc1,-4,–
N#Cc1cc(N2CCc3ccccc3C2)nc2ccccc12,8,–
O=C(NC[C@H]1CCS(=O)(=O)C1)c1ccc2[nH]c3c(c2c1)CCCC3,-6,–
CCCn1nnc(N(C(=O)c2cc(Br)cc(C)c2OC)C(=O)c2cc(Br)cc(C)c2OC)n1,0,–
COc1cc2c(cc1Cl)-n1cccc1C1(CCNCC1)N2,-15,–
CN1CCC(NCC[C@@H](Cc2ccccc2Cl)c2ccc(Cl)cc2)CC1,92,–
c1ccc2oc(-c3ccnc4nncn34)cc2c1,3,–
CO[C@@H](CNC(=O)c1nc2n(n1)-c1ccccc1S(=O)(=O)N2)c1ccccc1,0,–
Nc1nc2c(s1)CN(CCc1ccccc1)CC2,41,–
Cc1ccccc1[C@H](CC(=O)O)NC(=O)C(F)(F)F,16,–
CCOC(=O)c1c(CN2CCOCC2)n(-c2ccc(C)cc2)c2ccc(Oc3nccc(Nc4ccccc4)c3C#N)cc12,7,–
Cc1nccc(O[C@H]2CCCN(C(=O)CN3CCN(c4ccccc4)C3=O)C2)n1,9,–
CCOC(=O)c1ncn(C2CCCCC2)c1N,10,–

SMILES,% Inhibition [%],% Inhibition (2 µM)
CCN1CCN(c2nc(O)c3c(n2)NC(=O)C[C@H]3c2cccc(F)c2)CC1,-7,–
O=C(Nc1nc(CCc2c[nH]c3ccccc23)n[nH]1)c1cccnc1,12,–
COc1ccnc(NCc2ccc(N3CCOCC3)cc2)n1,10,–
CCOc1cc(CNC2CCN(C(C)=O)CC2)ccc1OCc1c(F)cccc1Cl,13,–
COc1ccc(-n2nc(C)c(Cc3ccc(Cl)cc3)c2O)cc1,12,–
COC(=O)c1nc(NC(=O)C2(C)CCCC2)sc1C(C)C,-9,–
O=S(=O)(c1ccccc1F)C1CNC1,-18,–
CC[C@H]1CN2C=NC(N3CCN(C(=O)Nc4cc(F)cc(F)c4)CC3)=CC2=N1,46,–
CCOc1cc(CNc2cccc3ccccc23)cc(Br)c1OCC(=O)NC(C)(C)C,91,–
CN1CCN(c2c(F)cc3c(=O)c(C(=O)O)cn(-c4ccc(OC5CC6CCC5(C)C6(C)C)c(F)c4)c3c2F)CC1 (stereo not drawn),-4,–
Cc1cnccc1NCCNC1CCN(c2ccc3c(c2)CCC3)CC1,77,–
Cc1ccc(-c2noc(CCC(=O)NC[C@H]3CCCO3)n2)c(=O)n1C(C)C,0,–
COc1ccc(CC2C(O)C(Cc3ccc(OC)cc3)C3CCC2N3C)cc1 (stereo not drawn),6,–
O=C(CC1COCCN1C(=O)C1CCc2ccccc21)c1ccco1 (stereo not drawn),-17,–
COCCCn1c(NS(=O)(=O)c2ccc3ccccc3c2)c(S(=O)(=O)c2ccc(C)cc2)c2nc3ccccc3nc21,16,–
COc1ccc(NC(=O)N2C[C@@H]3C[C@H](NS(=O)(=O)c4ccccc4)[C@H]2C3)c(C)c1,3,–
CCc1nnc2cc(N3CCN(C(=O)c4ccc(OC)cc4)CC3)cnn12,11,–
Cc1ccc(C(=O)C[n+]2cc(-c3ccc(-c4ccccc4)cc3)n(C)c2N)cc1,4,–
CC(C)(C)c1cc(N)c2ccccc2n1,-6,–
O=C(/N=C(/c1ccccc1)N1CCCCC1)C(F)(F)C(F)(F)C(F)(F)C(F)(F)C(F)(F)C(F)(F)F,–,1% and 0%
Fc1ccccc1N1CCN(C2CCN(Cc3c[nH]c4ccccc34)CC2)CC1,33,–
Cn1cc(C(=O)NCC2CCN(S(=O)(=O)c3cccs3)CC2)cn1,2,–
COc1ccc(-c2nccn3cc(C(=O)N4CCCCCC4)nc23)cc1,4,–
O=C(N[C@@H](N1CCCC1)C(Cl)(Cl)Cl)c1ccc(Cl)cc1,-13,–
CS(=O)(=O)n1c(CCCc2ccccc2)nc2ccccc21,15,–
